# Assay outcomes as filed in PubChem.
# Shown are actives, neighbours in structure and some others; about 11% of the full set was active somewhere.
# PI5P4Ka inh: PI5P4K alpha (human) kinase inhibition; PI5P4Kalpha enzyme, ADP-Glo luminescence, 60 min; active compounds read low; hit rate 1.2% among 330,000; AID 652105; P48426; max response, %; active means max response of -50% or lower; inconclusive means between -30% and -50%; inactive means -30% or higher; further: value at the top dose of about 77 µM
#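 Compounds were pin-transferred onto PI5P4Kalpha and substrate in HEPES pH 7.4 buffer with EGTA, CHAPS and 5% DMSO. ATP (5 microM final) started the reaction, which ran 60 minutes at room temperature before ADP-Glo detection.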
# HP1b binding inh: blocks HP1-beta chromodomain binding to methylated histone tails; P83916; hit rate 0.56% among 390,000; Potency, µM (top dose mostly 114 µM), most hits filed as inhibitors; AlphaScreen HP1-beta / biotin-H3K9me3 peptide binding; further: nearly all actives have a fitted effect of over 70% in size
#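 HP1-beta protein (50 nM final) preincubated 30 min at room temperature with biotinylated H3(1-18)K9me3 peptide (50 nM) in PBS pH 7.4, 0.01% Tween-20, then compound added for 30 min. AlphaScreen streptavidin donor/nickel chelate acceptor beads (10 ug/mL final), 30 min dark, luminescence read.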
# JMJD2A Tudor: JMJD2A Tudor domain (human) inhibition | AlphaScreen JMJD2A-Tudor / H3K4me3 peptide binding | Potency, µM (titrated, usually from 114 µM), most hits filed as inhibitors | hit rate 4.4% among 390,000; further: nearly all actives have a fitted effect of over 50% in size
# Target sequence (O75164 whole entry, looked up, the tested form may be a part): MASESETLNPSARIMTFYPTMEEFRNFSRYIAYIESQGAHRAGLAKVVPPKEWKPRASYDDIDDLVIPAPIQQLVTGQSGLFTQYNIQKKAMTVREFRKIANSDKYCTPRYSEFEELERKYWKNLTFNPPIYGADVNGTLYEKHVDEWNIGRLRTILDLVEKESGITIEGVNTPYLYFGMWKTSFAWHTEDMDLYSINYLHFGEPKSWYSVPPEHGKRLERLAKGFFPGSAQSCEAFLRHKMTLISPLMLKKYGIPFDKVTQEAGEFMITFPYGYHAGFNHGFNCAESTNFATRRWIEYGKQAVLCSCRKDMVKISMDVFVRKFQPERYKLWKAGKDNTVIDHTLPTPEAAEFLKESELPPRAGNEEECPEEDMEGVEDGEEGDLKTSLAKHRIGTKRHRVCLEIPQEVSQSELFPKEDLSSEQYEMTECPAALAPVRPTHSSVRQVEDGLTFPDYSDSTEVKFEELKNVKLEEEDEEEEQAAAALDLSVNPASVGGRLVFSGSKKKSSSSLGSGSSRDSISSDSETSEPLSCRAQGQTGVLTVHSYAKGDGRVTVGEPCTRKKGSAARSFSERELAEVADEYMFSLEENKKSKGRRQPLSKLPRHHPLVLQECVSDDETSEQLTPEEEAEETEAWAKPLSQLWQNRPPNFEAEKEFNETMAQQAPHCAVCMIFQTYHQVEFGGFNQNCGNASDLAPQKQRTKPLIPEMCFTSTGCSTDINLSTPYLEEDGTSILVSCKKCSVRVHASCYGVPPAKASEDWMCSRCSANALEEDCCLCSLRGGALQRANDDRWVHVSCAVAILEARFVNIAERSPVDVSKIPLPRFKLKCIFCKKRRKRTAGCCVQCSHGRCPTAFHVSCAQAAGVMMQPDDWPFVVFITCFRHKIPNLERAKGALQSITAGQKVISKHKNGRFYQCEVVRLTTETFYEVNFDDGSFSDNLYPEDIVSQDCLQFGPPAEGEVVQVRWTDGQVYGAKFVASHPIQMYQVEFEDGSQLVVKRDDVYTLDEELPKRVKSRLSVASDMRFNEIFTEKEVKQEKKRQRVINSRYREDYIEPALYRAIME
# BAZ2B block: BAZ2B (human) inhibition; AlphaScreen BAZ2B-H3K14Ac peptide displacement; Potency, µM (top dose mostly 114 µM), actives largely listed as inhibitors; hit rate 4.4% among 360,000; further: nearly all actives have a fitted effect of over 60% in size
#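 Complex of BAZ2B and biotin-H3K14Ac (50 nM apiece) forms over 30 min at RT, then faces library compounds up to 110 uM for another 30 min; AlphaScreen beads added, 20 min dark incubation, luminescence read.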
# L3MBTL1 inh: L3MBTL1 (human) inhibition. Q9Y468. AID 485360. hit rate 0.66% among 230,000. Potency, µM (top dose mostly 57.1 µM), actives largely listed as inhibitors. AlphaScreen L3MBTL1–H3K9me1 peptide binding; further: nearly all actives have a fitted effect of over 60% in size
#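 First, the protein-peptide complex forms for 30 min at room temperature (L3MBTL1 50 nM, biotinylated H3K9me1 peptide 75 nM). Next, compounds are pin-transferred and incubated 30 min. Finally, AlphaScreen beads are added and read after 30 min.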
# G9a block: blocks human histone lysine methyltransferase G9a | G9a H3K9 monomethylation, AlphaScreen, 2 h | hit rate 8.8% among 350,000 | Potency, µM (doses to about 102 µM), hits mostly inhibitors; further: nearly all actives have a fitted effect of over 75% in size
#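 AlphaScreen read-out: biotin-H3K9 peptide (500 nM) methylation by 20 nM enzyme with 20 uM SAM, 2 h at room temperature after 15 min compound preincubation; anti-monomethyl H3K9 antibody plus donor/acceptor beads, 10 min dark.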
# A number is an active result; i = inactive; ? = inconclusive; nt = no result shown; ! = repeats disagree; [ ] = another dose, or the depositor's remark. Unless noted, the call rests on the fitted dose curve; in most records, active means well fitted inhibition curve with a large enough effect; inconclusive means small, poorly fitted or top-dose-only effect; inactive means no such curve, though single readings can be large or run the other way.
SMILES,PI5P4Ka inh,HP1b binding inh,JMJD2A Tudor,BAZ2B block,L3MBTL1 inh,G9a block
CCCCN1CC(c2nc3ccccc3n2CCCCOc2cc(C)ccc2C)CC1=O (centres undefined),nt,i,i,?,nt,i
CCOc1ccccc1Nc1nc(N)nc(CN(C)C2CCCCC2)n1,i,i,50µM,18µM,?,i
CC1=NN(c2ccc(C(=O)OC(C)C)cc2)C(=O)/C1=C\C=C\c1ccco1,i,?,17.8µM,3.98µM,6.31µM,4.47µM
CCOc1cc(C2NC(=S)NC(C)=C2C(=O)Nc2ccccc2)ccc1O (centres undefined),i,i,i,i,nt,i
O=C(COC(=O)c1ccc(NS(=O)(=O)c2cccs2)cc1O)NCc1ccccc1,?,i,i,i,i,i
CCN(CC)CCN(C(=O)c1ccc(C(=O)c2ccccc2)cc1)c1nc2cc3c(cc2s1)OCO3,i,i,?,?,nt,39.8µM
Cc1ccc(-c2[nH]nc3c2C(c2ccsc2)C(C#N)=C(N)O3)cc1 (centres undefined),-52,i,i,i,nt,i
COc1ccc(CNC2CCCC2)c(OC)c1OC,i,i,i,i,nt,i[12.7 µM]
Cc1ccc(-n2nc(C(=O)N3CCN(c4cccc(C(F)(F)F)c4)CC3)c3c4ccccc4n(C)c3c2=O)cc1,nt,i,i,nt,nt,i
c1ccc(-c2nnc(CN3CCCc4ccccc43)o2)cc1,i,i,i[11.4 µM],?,nt,?
COC(=O)c1ccc2c(=O)n(CCN3CCOCC3)c(SCC(=O)Nc3ccc(OC)cc3OC)nc2c1,i,?,44.7µM,i,nt,i
c1ccc2ncccc2c1,i,i,i,nt,i,nt
CCC(CO)NCC(O)COCc1ccc2c(c1)OCO2 (centres undefined),i,i,50.1µM,79.4µM,nt,?
COc1cccc(/C=N/Nc2snc(SC)c2C#N)c1O,i,i,i,i,i,50µM
CCOc1ccc2nc(NS(=O)(=O)c3ccc4c(c3)n(C)c(=O)n4C)sc2c1,i,i,i,56µM,i,?
CCC(C)NCCOc1ccc(C)cc1[N+](=O)[O-] (centres undefined),i,?,0.79µM,40µM,i,11µM
Cc1ccc(NC(=O)CN2C(=O)CCc3cc(S(=O)(=O)N4CCOCC4)ccc32)cc1N(C)C,nt,i,?,?,nt,i
COc1cccc(C(=O)NCCS(=O)(=O)NCCc2ccccc2)c1,i,i,i,i,i,45µM
Cc1ccc(C2=NC3(CCCCC3)NC2=S)cc1,i,i,i,i,i,i
CCn1c(SCC(=O)Nc2cc(NC(C)=O)ccc2OC)nnc1-c1ccccn1,nt,i,50µM,?,i,i
O=C(O/N=C1/CCSc2ccccc21)c1ccc(F)cc1,nt,i,i,i,i,i[12.7 µM]
CCCCCc1cc(=O)oc2c(C(CCN3CCCC3)c3ccc4c(c3)OCO4)c(OC)cc(OC)c12 (centres undefined),nt,i,50.1µM,nt,nt,nt
CCc1ccccc1N(CC(=O)N1CCN(c2ccc(F)cc2)CC1)S(C)(=O)=O,nt,i,?,i,i,79µM
N#CCCn1cc(CNCc2cccnc2)c(-c2ccccc2)n1,nt,?,8.9µM,nt,nt,nt
CCCC[C@]12Cc3c(ccc4ccccc34)C(O1)C1=C(O2)C(=O)c2ccccc2C1=O,nt,nt,nt,?,nt,i[2.33 µM]
SMILES,PI5P4Ka inh,HP1b binding inh,JMJD2A Tudor,BAZ2B block,L3MBTL1 inh,G9a block
CC1(C)c2cc(O)ccc2OC1N1CCOCC1 (centres undefined),i,i,i,i,nt,8.9µM
CN(C)c1ccc(-c2cc[nH]c(=O)c2N)cc1,nt,nt,20µM,nt,nt,nt
COCC(=O)N1CCC2(CC1)CN(c1cccc(-c3ccccc3)c1)C2,nt,nt,nt,nt,nt,i[12.7 µM]
COc1ccc(C2C(C(=O)c3ccco3)=C(O)C(=O)N2c2nnc(C)s2)cc1 (centres undefined),i,i,i,50µM,i,nt
Cc1nnc(SCc2ccccc2Cl)c2cc3sccc3n12,nt,i,i,?,nt,?
COc1ccccc1CNC(=O)C(NS(=O)(=O)c1ccc2c(c1)CCN2C(C)=O)C(C)C (centres undefined),nt,i,i,nt,nt,i
N#Cc1cc(-c2ccccc2)oc1/N=C/c1ccccc1O,i,i,79µM,i,?,?
OCCNCCSc1nc(C2CCCCC2)n(-c2ccccc2Cl)n1,i,i,0.89µM,?,i,?
Nc1nc2[nH]cc(CCc3ccc(C(=O)NC(CCC(=O)O)C(=O)O)cc3)c2c(=O)[nH]1 (centres undefined),nt,nt,nt,nt,nt,i[12.7 µM]
O=C(CNC(=O)c1ccc(Cl)cc1)OCc1cc(=O)n2nc(C3CCCCC3)sc2n1,nt,i,i,i,nt,i
CSc1nc2[nH]c(=O)n(O)c(=O)c2n1Cc1ccccc1,?,i,3.16µM,nt,nt,nt
CCOC(=O)c1ccccc1OCc1cc(C2Nc3ccccc3C(=O)N2c2cccc3ccccc23)ccc1OC (centres undefined),nt,i,i,nt,nt,nt
CC(C)(C)c1cc(=O)[nH]c(SCc2ccccc2Cl)n1,i,i,i,i,nt,i
O=[N+]([O-])c1ccc(O)c(/C=N/Nc2nn[nH]n2)c1,i,i,10µM,6.31µM,14.1µM,i
CC(C)CNC1=CC(=O)CC(c2ccco2)C1 (centres undefined),i,i,i,?,?,i
CC1=NCC(C)c2c1[nH]c1ccccc21 (centres undefined),i,?,?,?,i,12.6µM
COc1ccc(NC(=O)Cn2c(SCc3ccc(F)cc3)nc3cccnc32)c(OC)c1,nt,i,i,i,nt,?
COc1ccc(S(=O)(=O)/N=C2/C=CC(=O)C(C)=C2C)cc1,i,?,i,i,i,?
COc1ccccc1-c1nc(C#N)c(N2CCCCCC2)o1,nt,i,?,?,nt,45µM
O=C(NCC1CCCO1)c1ccc2[nH]c3c(c2c1)CCCC3 (centres undefined),i,i,i,i,i,i[0.501 µM]
CCOC(=O)c1cccc(Nc2cc(C)nc(C)n2)c1,nt,i,i,i,nt,i
CCOc1ccc2nc(N3CCCCCC3)sc2c1,nt,i,i,i,i,i
COc1cc(Br)c(CN2C(=O)NC3(CCCCCC3)C2=O)cc1OC,i,i,i,i,nt,45µM
COc1cc(CNCCNC(=O)c2cccs2)cc(OC)c1OC,i,i,28µM,89µM,i,nt
COc1ccc(S(=O)(=O)N2CCN(Cc3ccc4c(c3)OCO4)CC2)cc1OC,nt,i,i,?,nt,i
